# Data taken from PubChem BioAssay AID1159580 (chemical genetic matrix, 2015).
# In all, about 5,500 compounds went through this assay and about 2,000 (36%) were called active. Not shown: some 18% with an inconclusive outcome. This is one part of the list. Unmarked numbers belong to inactive results. Cut-off read from the data, not from the text of the source: active = normalized growth mostly below about 0.91 (no sharp cut-off); inconclusive = no clear call, values can overlap the other calls; inactive = mostly above about 0.92.
# Assay: chemical genetic growth profiling, strain panel (AID 1159580);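 note: tested at 20 µM; growth read once vehicle control cultures reached saturation at 30 °C; 1 = growth at the plate median or of vehicle wells; lower values mean less growth of the strain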
# Settings: S. cerevisiae deletion strains, growth OD
compound,measurement,setting,value
O=c1c(O)c(-c2ccc(O)c(O)c2)oc2c(O)c(O)cc(O)c12,normalized growth,"locus YAL021C, strain ccr4, active compounds read low",0.864 (active)
same,normalized growth,"locus YAL026C, strain drs2, active compounds read low",0.954
same,normalized growth,"locus YAL030W, strain snc1, active compounds read low",1
same,normalized growth,"locus YBL061C, strain skt5, active compounds read low",0.925
same,normalized growth,"locus YBR009C, strain hhf1, active compounds read low",1.04
same,normalized growth,"locus YBR023C, strain chs3, active compounds read low",0.929
same,normalized growth,"locus YBR171W, strain sec66, active compounds read low",1.02
same,normalized growth,"locus YBR231C, strain swc5, active compounds read low",0.927
same,normalized growth,"locus YBR279W, strain paf1, active compounds read low",0.994
same,normalized growth,"locus YCL011C, strain gbp2, active compounds read low",1.01
same,normalized growth,"locus YCL016C, strain dcc1, active compounds read low",0.991
same,normalized growth,"locus YCL061C, strain MRC1, active compounds read low",0.989
same,normalized growth,"locus YCL069W, strain vba3, active compounds read low",1.01
same,normalized growth,"locus YCR088W, strain abp1, active compounds read low",1.02
same,normalized growth,"locus YDL005C, strain med2, active compounds read low",1.03
same,normalized growth,"locus YDL040C, strain nat1, active compounds read low",1.02
same,normalized growth,"locus YDR001C, strain nth1, active compounds read low",1.02
same,normalized growth,"locus YDR069C, strain doa4, active compounds read low",0.906
same,normalized growth,"locus YDR137W, strain rgp1, active compounds read low",1.02
same,normalized growth,"locus YDR159W, strain sac3, active compounds read low",1.13 [resistant] (active)
same,normalized growth,"locus YDR195W, strain ref2",1.01
same,normalized growth,"locus YDR297W, strain sur2, active compounds read low",1
same,normalized growth,"locus YDR334W, strain swr1, active compounds read low",0.983
same,normalized growth,"locus YDR335W, strain msn5, active compounds read low",0.994
same,normalized growth,"locus YDR392W, strain spt3, active compounds read low",1.04
same,normalized growth,"locus YEL003W, strain gim4, active compounds read low",0.996
same,normalized growth,"locus YEL037C, strain rad23, active compounds read low",0.987
same,normalized growth,"locus YEL061C, strain CIN8 (second series), active compounds read low",1.01
same,normalized growth,"locus YER015W, strain faa2, active compounds read low",0.98
same,normalized growth,"locus YER016W, strain bim1, active compounds read low",1.02
same,normalized growth,"locus YER111C, strain swi4, active compounds read low",0.942
same,normalized growth,"locus YER155C, strain BEM2 (second series), active compounds read low",0.984
same,normalized growth,"locus YFR010W, strain ubp6, active compounds read low",0.932
same,normalized growth,"locus YGL167C, strain pmr1, active compounds read low",1.01
same,normalized growth,"locus YGL173C, strain kem1, active compounds read low",0.947
same,normalized growth,"locus YGL227W, strain vid30, active compounds read low",1.03
same,normalized growth,"locus YGL240W, strain doc1, active compounds read low",1.11
same,normalized growth,"locus YGL253W, strain hxk2, active compounds read low",1
same,normalized growth,"locus YHR013C, strain ard1, active compounds read low",0.931
same,normalized growth,"locus YHR027C, strain rpn1, active compounds read low",0.983
same,normalized growth,"locus YHR030C, strain SLT2, active compounds read low",1
same,normalized growth,"locus YHR079C, strain IRE1, active compounds read low",1.02
same,normalized growth,"locus YHR142W, strain chs7, active compounds read low",0.891
same,normalized growth,"locus YJL092W, strain hpr5, active compounds read low",1.02
same,normalized growth,"locus YJL095W, strain BCK1 (second series), active compounds read low",0.993
same,normalized growth,"locus YJL095W, strain BCK1, active compounds read low",1.02
same,normalized growth,"locus YJL115W, strain asf1, active compounds read low",1.01
same,normalized growth,"locus YJL129C, strain trk1, active compounds read low",1.08
same,normalized growth,"locus YJL154C, strain vps35, active compounds read low",1.02
same,normalized growth,"locus YJL164C, strain tpk1, active compounds read low",0.959
same,normalized growth,"locus YJL166W, strain qcr8, active compounds read low",0.995
same,normalized growth,"locus YJL187C, strain SWE1, active compounds read low",0.997
same,normalized growth,"locus YJR066W, strain TOR1, active compounds read low",0.967
same,normalized growth,"locus YKL160W, strain elf1, active compounds read low",0.942
same,normalized growth,"locus YKR026C, strain gcn3, active compounds read low",1.01
same,normalized growth,"locus YKR091W, strain srl3, active compounds read low",1.03
same,normalized growth,"locus YLL001W, strain dnm1, active compounds read low",1.03
same,normalized growth,"locus YLL026W, active compounds read low",1.02
same,normalized growth,"locus YLL041C, strain sdh2, active compounds read low",1.01
same,normalized growth,"locus YLR027C, strain aat2, active compounds read low",0.992
same,normalized growth,"locus YLR113W, strain HOG1, active compounds read low",1.12
same,normalized growth,"locus YLR221C, strain rsa3, active compounds read low",0.981
same,normalized growth,"locus YLR258W, strain gsy2, active compounds read low",1.01
same,normalized growth,"locus YLR262C, strain YPT6 (second series), active compounds read low",0.919
same,normalized growth,"locus YLR320W, strain mms22, active compounds read low",1.02
same,normalized growth,"locus YLR342W, strain FKS1, active compounds read low",0.967
same,normalized growth,"locus YLR357W, strain rsc2, active compounds read low",0.889
same,normalized growth,"locus YLR370C, strain arc18, active compounds read low",0.938
same,normalized growth,"locus YLR384C, strain iki3, active compounds read low",1.01
same,normalized growth,"locus YML120C, strain ndi1, active compounds read low",1
same,normalized growth,"locus YMR058W, strain fet3, active compounds read low",0.921
same,normalized growth,"locus YMR125W, strain sto1, active compounds read low",1.03
same,normalized growth,"locus YMR129W, active compounds read low",1.02
same,normalized growth,"locus YMR205C, strain PFK2, active compounds read low",1.06
same,normalized growth,"locus YMR231W, strain pep5, active compounds read low",0.999
same,normalized growth,"locus YNL071W, strain lat1, active compounds read low",1.01
same,normalized growth,"locus YNL183C, strain NPR1, active compounds read low",0.997
same,normalized growth,"locus YNL209W, strain ssb2, active compounds read low",0.94
same,normalized growth,"locus YNL248C, strain rpa49, active compounds read low",1
same,normalized growth,"locus YNL322C, strain KRE1 (second series), active compounds read low",1.01
same,normalized growth,"locus YNR049C, strain mso1, active compounds read low",1.02
same,normalized growth,"locus YOR001W, strain rrp6, active compounds read low",0.981
same,normalized growth,"locus YOR070C, strain gyp1, active compounds read low",1.01
same,normalized growth,"locus YOR080W, strain dia2, active compounds read low",1.01
same,normalized growth,"locus YOR083W, strain WHI5, active compounds read low",0.931
same,normalized growth,"locus YOR106W, strain vam3, active compounds read low",0.872
same,normalized growth,"locus YOR231W, strain MKK1, active compounds read low",1.03
same,normalized growth,"locus YOR265W, strain rbl2, active compounds read low",1
same,normalized growth,"locus YOR270C, strain vph1, active compounds read low",0.948
same,normalized growth,"locus YOR290C, strain snf2, active compounds read low",0.962
same,normalized growth,"locus YPL051W, strain arl3, active compounds read low",0.92
same,normalized growth,"locus YPL078C, strain atp4, active compounds read low",0.963
same,normalized growth,"locus YPL106C, strain sse1, active compounds read low",1
same,normalized growth,"locus YPL240C, strain hsp82, active compounds read low",0.994
same,normalized growth,"locus YPL256C, strain CLN2, active compounds read low",1.04
